Here are results for twelve compounds from PubChem BioAssay.

Each structure is given as a SMILES string. The source made the active and inactive calls.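 Rule for the calls, unless noted: active = inhibition at or above 50% at 10 µM; inactive = inhibition below 50%.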

A short description of experiment [1]: inhibitors of TNFa-induced NFkB p65 translocation, primary screen, imaging, HUVEC, MLSMR starter and 10KST1 sets (AID 438;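 active = inhibition above 20% together with a positive visual image hit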;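 note: compound added about 3h40 before a 20 min TNFalpha stimulation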;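 for inhibition: signal is the nuclear over cytoplasmic p65 intensity ratio per well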). The following applies: HUVEC TNFa-induced p65 nuclear translocation; cell count: measured here: nuclei count (cytotoxicity indicator), at 2.08 µM; inhibition: at 2 µM, stronger effect = higher value, 0% TNFa-plus-vehicle, 100% no-TNFa wells.
Experiment [2] in a line: inhibitors of mutant huntingtin aggregation, primary screen, imaging, exon1htt(103Q)mCFP cells, high-content imaging (AID 483;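 active = visual image review flags a hit and inhibition of aggregation exceeds 20%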;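 note: compound exposure lasted 3 days before fixation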;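 for nuclei count: percent of the per-plate median nuclei count of sample wells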). The following applies: exon1htt(103Q)mCFP cell line, aggregate imaging, at 2 µM; inhibition of aggregation: stronger effect = higher value; nuclei count: measured here: cell count, toxicity.
The nature of experiment [3]: inhibitors of E-selectin induction by TNFa, primary screen, imaging, HUVEC, immunofluorescence, MLSMR starter and 10KST1 sets (AID 487;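 active = visually confirmed hit in the image check and inhibition above 20%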;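 for inhibition: signal is fraction of cell area covered by stained E-selectin grains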;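 for nuclei count: 100% = median nuclei count of all wells on the same plate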). The settings on record: HUVEC TNFalpha-induced E-selectin immunofluorescence imaging, at 2 µM; inhibition: stronger effect = higher value; nuclei count: measured here: cell number, toxicity.
In experiment [4] the target is Voltage-gated potassium channel subunit beta-2 (Rattus norvegicus) (UniProt P62483). As to the kind of experiment: KvBeta enzyme negative modulators, primary screen, biochemical, NADPH fluorescence (AID 622;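 active = fluorescence slope higher than the sample average by over 3 SD, cut at about -0.22 in these data, passing the limit was not always enough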;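 note: slope of raw intensity against log time taken from 70 to 1610 s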). The settings on record: recombinant KvBeta, 4-cyanobenzaldehyde reduction, at 10 µM, stronger effect = higher value.
Sequence of Voltage-gated potassium channel subunit beta-2 (Rattus norvegicus) (P62483 whole entry, looked up): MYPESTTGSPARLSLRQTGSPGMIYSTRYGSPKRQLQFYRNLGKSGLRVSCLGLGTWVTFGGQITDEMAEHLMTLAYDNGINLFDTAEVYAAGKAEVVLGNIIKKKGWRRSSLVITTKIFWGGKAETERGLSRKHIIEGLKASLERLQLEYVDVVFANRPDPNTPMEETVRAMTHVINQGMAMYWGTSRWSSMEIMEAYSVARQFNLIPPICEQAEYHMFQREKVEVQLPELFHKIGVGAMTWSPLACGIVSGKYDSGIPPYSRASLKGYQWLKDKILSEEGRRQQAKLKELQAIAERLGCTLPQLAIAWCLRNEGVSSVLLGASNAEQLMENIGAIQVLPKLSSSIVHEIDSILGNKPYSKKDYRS
Experiment [5] has the same target. As to the kind of experiment: KvBeta positive modulators, primary screen, biochemical, NADPH fluorescence (AID 623;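 active = NADPH fluorescence slope more negative than the mean of all samples by about 3 SD, 99.7% confidence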;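 note: fluorescence intensity change per second fitted from 20 to 320 s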). The settings on record: Recombinant KvBeta, NADPH fluorescence decrease slope, 10 min; at 10 µM; stronger effect = lower value.
Experiment [6] addresses Alpha-2C adrenergic receptor (Homo sapiens) (UniProt P18825). As to the kind of experiment: modulators of alpha2C/GIRK thallium flux, primary screen, cell-based, HEK293 alpha2C/GIRK1/2 (AID 624;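 active = fluorescence slope after compound addition differing from the mean of all screened samples at 99.7% confidence, in either direction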;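 note: slope of fluorescence ratio to pre-addition baseline per second over 15 to 24 s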). The settings on record: thallium flux BTC fluorescence, at 10 µM, actives lie on both sides.
A short description of experiment [7]: inhibitors of Sendai virus-induced IRF3 signaling, primary screen, TLR/RLR signaling modifier project, cell-based, Sendai virus stimulus, luciferase, 10K MLSCN set (AID 602276).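 Note: firefly luciferase from ISG56 promoter only with Renilla not read in this screen; 0% = Sendai virus plus DMSO and 100% = medium plus DMSO without virus.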 The settings on record: HEK293 RL24 IRF3 luciferase reporter, at 10 µM, stronger effect = higher value. On the technique in general: Reporter assays use an easily measured gene product as a stand-in for the process of interest.

Experiment [8] is described as follows: inhibitors of poly I:C-induced TLR3 signaling, primary screen, cell-based, poly I:C stimulus, luciferase, 10K MLSCN set (AID 602277;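 active = inhibition of the reporter signal at or above 50%; inactive = inhibition below 50%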). The following applies: HEK293-TLR3 RL24 IRF3 luciferase reporter, at 10 µM, stronger effect = higher value.

Sequence of Alpha-2C adrenergic receptor (Homo sapiens) (P18825 whole entry, looked up): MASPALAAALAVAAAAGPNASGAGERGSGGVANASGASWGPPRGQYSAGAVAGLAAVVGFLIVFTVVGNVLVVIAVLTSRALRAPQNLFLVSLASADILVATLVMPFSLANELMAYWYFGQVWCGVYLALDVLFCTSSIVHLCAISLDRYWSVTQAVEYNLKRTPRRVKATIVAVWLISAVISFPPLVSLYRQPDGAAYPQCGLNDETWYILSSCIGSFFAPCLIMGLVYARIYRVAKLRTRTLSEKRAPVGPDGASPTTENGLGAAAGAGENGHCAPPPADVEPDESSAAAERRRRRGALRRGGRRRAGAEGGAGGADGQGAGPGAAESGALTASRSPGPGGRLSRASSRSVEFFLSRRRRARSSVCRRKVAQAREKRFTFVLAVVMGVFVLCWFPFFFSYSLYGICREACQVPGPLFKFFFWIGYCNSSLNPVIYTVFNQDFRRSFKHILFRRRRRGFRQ

`Cc1cccc(NC(=O)Nc2cccc(C#N)c2)n1`: the cell count in experiment [1] was found to be 907. Besides, the inhibition (usually the change of the read-out against control, counted positive when it falls) in experiment [1] was -1.7% (inactive); in experiment [3], -77.1% (inactive); in experiment [7] it was -22.3% (inactive); in experiment [8] it was -135% (inactive). Besides, the inhibition of aggregation in experiment [2] is 10.2% (inactive). Moreover, the values for the nuclei count in experiment [2] and in experiment [3] were 112% and 121%, respectively. The fluorescence slope in experiment [4] is -0.567 (inactive). Besides, the NADPH fluorescence slope in experiment [5] is -3.2e-05 (inactive). Also, the slope in experiment [6] is 0.00605 (inactive).
`CCOC(=O)N1CCC(NC(=O)C2CCN(S(=O)(=O)c3cccc4cccnc34)CC2)CC1`: in experiment [1], the cell count was found to be 595. The inhibition was 1.8% (inactive) in experiment [1], 9.6% (inactive) in experiment [3], 12% (inactive) in experiment [7] and 35.6% (inactive) in experiment [8]. The inhibition of aggregation in experiment [2] is -71.5% (inactive). In addition, the nuclei count worked out at 11.3% in experiment [2] and 107% in experiment [3]. Moreover, in experiment [4], the fluorescence slope was -0.558 (inactive). The NADPH fluorescence slope in experiment [5] was -2.8e-05 (inactive). For the same compound, in experiment [6], the slope was 0.00729 (inactive).
For the compound `O=C(CSc1nnc2ncccn12)N1CCCCCC1`, in experiment [1], the cell count is 673. The inhibition in experiment [1] was 26.6% (active); in experiment [3], -9.5% (inactive); in experiment [7], 4.98% (inactive); in experiment [8] it was 99.3% (active). Also, the inhibition of aggregation in experiment [2] is 8.3% (inactive). Also, the nuclei count in experiment [2] was 106%; in experiment [3], 82.7%. In experiment [4], the fluorescence slope was -0.475 (inactive). In experiment [5], the NADPH fluorescence slope is -0.000211 (inactive). The slope in experiment [6] was 0.00529 (inactive).
As for `CCN(CC)c1ccc2cc(-c3nc4ccccc4[nH]3)c(=O)oc2c1`, in experiment [1], the cell count worked out at 437. Moreover, the inhibition in experiment [1] is 11.7% (inactive); in experiment [3], -74.3% (inactive); in experiment [7] it was 20.9% (inactive); in experiment [8], 32.6% (inactive). Further, the inhibition of aggregation in experiment [2] was 90.2% (active). Also, the results for the nuclei count in experiment [2] and in experiment [3] were 98.9% and 116%, respectively. Moreover, the fluorescence slope in experiment [4] was -0.313 (inactive). The NADPH fluorescence slope in experiment [5] is 4.5e-05 (inactive). Also, in experiment [6], the slope was 0 (active).
As for `CCOC(=O)C1CSC(CC(=O)Nc2ccc(Cl)cc2)C(=O)N1` (configuration not stated), the cell count in experiment [1] is 704. Moreover, the inhibition in experiment [1] is 3.9% (inactive); in experiment [3] it was -56.7% (inactive); in experiment [7], -5.63% (inactive); in experiment [8], 1.5% (inactive). For the same compound, in experiment [2], the inhibition of aggregation was 7.4% (inactive). For the same compound, the nuclei count came out at 103% in experiment [2] and 132% in experiment [3]. In experiment [4], the fluorescence slope was -0.325 (inactive). In addition, the NADPH fluorescence slope in experiment [5] is -4.9e-05 (inactive). Moreover, the slope in experiment [6] was 0.00513 (inactive).
As to `Cc1noc(C)c1CSc1nnc2n(-c3ccccc3)c(=O)c3ccccc3n12`, in experiment [1], the cell count was found to be 342. In addition, the inhibition is -4% (inactive) in experiment [1], -27.6% (inactive) in experiment [3], 7.36% (inactive) in experiment [7] and 20.9% (inactive) in experiment [8]. Also, in experiment [2], the inhibition of aggregation was 12.7% (inactive). The nuclei count in experiment [2] was 85.8%; in experiment [3] it was 89.5%. For the same compound, the fluorescence slope in experiment [4] was -0.411 (inactive). Also, in experiment [5], the NADPH fluorescence slope was -1e-05 (inactive). Further, the slope in experiment [6] was 0.00571 (inactive).
`CCc1nnc2c3cnn(-c4ccccc4)c3ncn12`: the cell count in experiment [1] is 402. For the same compound, the inhibition in experiment [1] was -2.9% (inactive); in experiment [3] it was -25.5% (inactive); in experiment [7], -19% (inactive); in experiment [8], -77% (inactive). In experiment [2], the inhibition of aggregation was -11.8% (inactive). The nuclei count was found to be 103% in experiment [2] and 125% in experiment [3]. Besides, the fluorescence slope in experiment [4] was -0.616 (inactive). The NADPH fluorescence slope in experiment [5] is 7.6e-06 (inactive). In experiment [6], the slope is 0.00633 (inactive).
For `CCOc1ccc(NCc2nnc(SCC(=O)Nc3cc(C)on3)n2-c2ccccc2OC)cc1`, the cell count in experiment [1] was 325. Besides, the inhibition is -9.3% (inactive) in experiment [1], 41.6% (inactive) in experiment [3], 20.4% (inactive) in experiment [7] and 30.4% (inactive) in experiment [8]. In addition, in experiment [2], the inhibition of aggregation was -6.4% (inactive). The nuclei count in experiment [2] came to 101%; in experiment [3], 107%. Further, the fluorescence slope in experiment [4] is -0.452 (inactive). Further, the NADPH fluorescence slope in experiment [5] is -2.8e-05 (inactive). Moreover, in experiment [6], the slope was 0.00835 (inactive).
With `Cc1cc2ncn(C(=O)c3c(-c4ccccc4)noc3C)c2cc1C`, in experiment [1], the cell count came to 202. Besides, the inhibition was -15.9% (inactive) in experiment [1], 25.9% (inactive) in experiment [3], 5.72% (inactive) in experiment [7] and 18.2% (inactive) in experiment [8]. In addition, in experiment [2], the inhibition of aggregation is -7.9% (inactive). Besides, the nuclei count in experiment [2] was 85.7%; in experiment [3] it was 99.7%. Further, in experiment [4], the fluorescence slope is -0.433 (inactive). Besides, the NADPH fluorescence slope in experiment [5] was -2.6e-06 (inactive). In addition, the slope in experiment [6] is 0.00548 (inactive).
`CC(=O)Nc1ccc(S(=O)(=O)N2CCC(c3nc4ccccc4[nH]3)CC2)cc1`: the cell count in experiment [1] turned out to be 232. Moreover, the inhibition in experiment [1] is 0% (inactive); in experiment [3], 17.7% (inactive); in experiment [7] it was 7.22% (inactive); in experiment [8] it was 17.6% (inactive). In experiment [2], the inhibition of aggregation was 14.3% (inactive). In addition, the nuclei count is 93.3% in experiment [2] and 84.3% in experiment [3]. For the same compound, in experiment [4], the fluorescence slope is -0.584 (inactive). Moreover, in experiment [5], the NADPH fluorescence slope is -6.2e-05 (inactive). In addition, the slope in experiment [6] is 0.00595 (inactive).
Take `CCOC(=O)N1CCN(C(=O)CN(c2ccc(C)cc2)S(=O)(=O)c2c(C)noc2C)CC1`: the cell count in experiment [1] came out at 565. Also, the inhibition is -28.3% (inactive) in experiment [1], -36.7% (inactive) in experiment [3], 18.5% (inactive) in experiment [7] and 30.7% (inactive) in experiment [8]. Further, the inhibition of aggregation in experiment [2] is -13% (inactive). Also, the values for the nuclei count in experiment [2] and in experiment [3] were 103% and 108%, respectively. Besides, the fluorescence slope in experiment [4] is -0.617 (inactive). In addition, the NADPH fluorescence slope in experiment [5] was 1.1e-05 (inactive). Besides, the slope in experiment [6] is 0.00556 (inactive).
With `Cc1cccc(N2C(=O)CC(Sc3nc(C)c4c(n3)CCCC4)C2=O)c1` (configuration not stated), the cell count in experiment [1] came to 603. Moreover, the inhibition was 3.4% (inactive) in experiment [1], 2% (inactive) in experiment [3], -11.6% (inactive) in experiment [7] and -8.43% (inactive) in experiment [8]. In addition, in experiment [2], the inhibition of aggregation is -4.5% (inactive). The results for the nuclei count in experiment [2] and in experiment [3] were 105% and 104%, respectively. Further, in experiment [4], the fluorescence slope is -0.592 (inactive). Also, the NADPH fluorescence slope in experiment [5] was -2.5e-05 (inactive). Moreover, the slope in experiment [6] was 0.00308 (inactive).
